How the values were obtained:
Settings in all cases: Compound Concentration (nM):1000
RET(V804M) = test system: RET(V804M)
RET = test system: RET
RIOK1 = test system: RIOK1
RIOK2 = test system: RIOK2
RIOK3 = test system: RIOK3
RIPK1 = test system: RIPK1
RIPK2 = test system: RIPK2
RIPK4 = test system: RIPK4
RIPK5 = test system: T1, RIPK5
T1 construct: gene DSTYK

ROCK1 = test system: ROCK1
ROCK2 = test system: ROCK2
ROS1 = test system: ROS1
[1] = test system: RPS6KA4(Kin.Dom.1-N-terminal)
[2] = test system: RPS6KA4(Kin.Dom.2-C-terminal)
[3] = test system: RPS6KA5(Kin.Dom.1-N-terminal)
[4] = test system: RPS6KA5(Kin.Dom.2-C-terminal)
[5] = test system: T2, RSK1(Kin.Dom.1-N-terminal)
T2 construct: gene RPS6KA1

[6] = test system: T3, RSK1(Kin.Dom.2-C-terminal)
T3 construct: gene RPS6KA1

[7] = test system: T4, RSK2(Kin.Dom.1-N-terminal)
T4 construct: gene RPS6KA3

[8] = test system: T5, RSK2(Kin.Dom.2-C-terminal)
T5 construct: gene RPS6KA3
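Note: KINOMEscan scanMAX binding as percent activity remaining versus control; lower means stronger binding.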

SMILES	Percent Control (RET(V804M)) [%]	Percent Control (RET) [%]	Percent Control (RIOK1) [%]	Percent Control (RIOK2) [%]	Percent Control (RIOK3) [%]	Percent Control (RIPK1) [%]	Percent Control (RIPK2) [%]	Percent Control (RIPK4) [%]	Percent Control (RIPK5) [%]	Percent Control (ROCK1) [%]	Percent Control (ROCK2) [%]	Percent Control (ROS1) [%]	Percent Control [1] [%]	Percent Control [2] [%]	Percent Control [3] [%]	Percent Control [4] [%]	Percent Control [5] [%]	Percent Control [6] [%]	Percent Control [7] [%]	Percent Control [8] [%]
Cl.O=C(Nc1ccc(Oc2ccc3[nH]c(NC(=O)c4ccco4)nc3c2)cc1)Nc1cc(C(F)(F)F)ccc1F [GW683134A]	0.4	0	64	98	40	21	48	100	100	73	57	61	100	82	95	75	100	100	100	100
COc1cc2ncn(-c3cc(O[C@H](C)c4ccccc4Cl)c(C(N)=O)s3)c2cc1OC [GSK237701A]	77	54	26	100	19	61	100	87	84	69	83	92	92	68	100	72	96	87	50	77
CC(C)COC(=O)c1ccc2c(c1)/C(=C/Nc1ccc(S(N)(=O)=O)cc1)C(=O)N2 [GW416981X]	26	100	21	100	15	100	100	100	48	36	21	100	100	67	100	66	100	100	36	97
Cl.O=C(O[C@H]1CN[C@H](C#Cc2cc3ncnc(Nc4ccc5c(cnn5Cc5ccccc5)c4)c3s2)C1)N1CCOCC1 [GSK200398A]	100	100	100	100	100	100	16	84	100	96	84	73	97	88	100	100	96	97	95	93
NS(=O)(=O)c1ccc(N/N=C2\C(=O)Nc3ccc(Cl)cc32)cc1 [GW280670X]	100	100	74	100	89	100	100	100	100	100	89	79	100	97	100	100	100	100	100	83
Nc1ncnc2occ(-c3ccc(NC(=O)Nc4cc(C(F)(F)F)ccc4F)cc3)c12 [GW770249X]	0.1	0	56	100	44	26	100	100	80	84	27	56	100	92	55	100	100	100	89	98
COC(=O)Nc1nc2ccc(Oc3ccc(NC(=O)Nc4cc(C(F)(F)F)ccc4F)cc3)cc2s1.Cl [GW693917A]	0.5	0.1	62	100	54	45	25	76	100	79	86	95	100	80	100	100	99	94	98	86
CC1=C(C(=O)Nc2ccc3[nH]ncc3c2)C(c2ccc3ccccc3c2)CC(=O)N1 (stereo not shown) [GSK270822A]	66	28	74	100	88	97	90	68	96		0	81	100	91	100	64	91	99	72	75
COc1cccc(-c2c[nH]c3c(N/N=C/c4ccncc4)ncnc23)c1 [GW814408X]	100	85	49	76	66	100	41	13	100	79	73	100	100	62	100	100	88	77	75	100
CCS(=O)(=O)c1ccc(OC)c(Nc2ncc(-c3cccc(F)c3)o2)c1 [GW621970X]	100	67	94	71	100	85	57	100	100	96	100	90	100	94	100	100	100	100	100	83

Reference: publication PMC7826789 (International Journal of Molecular Sciences, 2021)
